Only a sample is shown.
aSyn UTR act: Activators working through SNCA 5'UTR binding (MLPCN); activity score, % (tested at 7.5 µM), hits read low; alpha-synuclein 5'UTR reporter, activators screen; 7.1% of 300,000 active; in the data active = activity score below about -60%
An asterisk follows results filed as active.

`CN(C)c1ccc(NC(=S)NC23CC4CC(CC(C4)C2)C3)cc1` gave aSyn UTR act -128.5*.
For CCCCCCc1nnc(NC(=O)c2ccco2)s1 the results were aSyn UTR act -66.7*.
Cc1ccc(/C=N/N2CCN(Cc3ccccc3)CC2)s1 was read as aSyn UTR act -83.2*.
Oc1ccc(-c2nccc(-c3ccc(Cl)cc3)n2)cc1 was read as aSyn UTR act -84.3*.
`Clc1ccc(C2=NNC(=NCC3CCCO3)SC2)cc1` (configuration not stated) gave aSyn UTR act -73.1*.
Cc1cc(-c2n[nH]c(=S)o2)c(C)n1-c1ccccc1 was read as aSyn UTR act -144.3*.
For Cc1nc2c(oc3ccccc32)c(=O)o1 the results were aSyn UTR act -84.5*.
c1ccc(CSc2nnc(-c3ccco3)n2Cc2ccco2)cc1 was read as aSyn UTR act -106.8*.
Screening O=C1c2ccccc2NC(c2ccc(O)cc2)N1c1ccccc1 (configuration not stated) returned aSyn UTR act -63.8*.
Screening Cc1ccc(OCC(=O)N2CCCCC2)c(Br)c1 returned aSyn UTR act -125.3*.
`COc1ccc(C(=O)/C=C/c2ccccc2)c(O)c1` gave aSyn UTR act -110.8*.
N#Cc1c(N2CCCC(O)C2)nc(N)c2c(N)nc3c(c12)CC(=O)N3C12CC3CC(CC(C3)C1)C2 (configuration not stated) was read as aSyn UTR act -232.4*.
For O=C(NCc1ccc(F)cc1)Nc1ccc(Cl)cc1 the results were aSyn UTR act -64.8*.
For N#CCC(=O)Nc1ccc(C(=O)OCC(=O)c2ccc3c(c2)OCO3)cc1 the results were aSyn UTR act -89.3*.
Screening O=C(Nc1nc2cc3c(cc2s1)OCCO3)C1=COCCO1 returned aSyn UTR act 99.0.
Screening N/C(=N\OC(=O)Cc1cccc2ccccc12)c1ccccn1 returned aSyn UTR act -156.0*.
For CCC(=O)Nc1c(C(=O)Nc2ccc3c(c2)OCCO3)oc2ccccc12 the results were aSyn UTR act -142.9*.
`CCN1CCCC1CNC(=O)c1ccc2c(c1)NC(=O)/C(=C\c1ccc(C)cc1)S2` (configuration not stated) gave aSyn UTR act 74.1.
For O=C(Sc1cccc2cccnc12)c1ccccc1Br the results were aSyn UTR act -241.6*.
For COc1ccc(N2CCN(c3nccs3)CC2)cc1 the results were aSyn UTR act -153.7*.
Screening CC1CCN(C(=O)Cn2nnc(-c3cccs3)n2)CC1 returned aSyn UTR act -131.4*.
O=C(c1ccccc1)c1ccc(N2CCCC2)cc1 was read as aSyn UTR act -108.6*.
`Cc1cc2nc(-c3ccc(SCc4ccc(C(=O)O)cc4)nc3)[nH]c2cc1C` gave aSyn UTR act -160.0*.
`Cc1ccc(-n2nc3ccc(N)cc3n2)c(C)c1` gave aSyn UTR act 65.9.
Screening Nc1ccccc1SCc1csc(-c2ccc(Cl)cc2)n1 returned aSyn UTR act -72.5*.
Screening Cc1cc(C(=O)N/N=C/C(Cl)=C/c2ccccc2)c(C)o1 returned aSyn UTR act -67.3*.
`C/C(=N\Nc1ccccn1)c1ccc(C(C)C)cc1` gave aSyn UTR act -132.5*.
CN1C(=O)/C(=C/C=C2\SCCN2C)N(C)C1=S was read as aSyn UTR act -176.6*.
Screening Cc1ccc(C(=O)Nc2ccn(Cc3ccc(F)cc3)n2)o1 returned aSyn UTR act -65.4*.
COc1cc(OC)c(NC2=CC(=O)C(=O)c3ccccc32)cc1Cl was read as aSyn UTR act 107.4.
Screening Cc1ccc(NC(=O)N2CCCCCC2)cc1 returned aSyn UTR act -74.2*.
`O=C(Nc1cccc2ncccc12)c1cc([N+](=O)[O-])ccc1Cl` gave aSyn UTR act -61.9*.
CCCc1nn(C)c(C(=O)Nc2ccc(C)c(C)c2)c1Cl was read as aSyn UTR act -102.4*.
For C=CCN(C(=O)CN1CCCCC1)c1nc(-c2ccccc2)cs1 the results were aSyn UTR act -110.3*.
CC(C)n1cnc2cc(NCc3ccccn3)ccc21 was read as aSyn UTR act -97.5*.
Cc1ccc2c(c1)Cc1nc3ccccc3nc1-2 was read as aSyn UTR act 71.2.
Screening CC(=O)c1ccc(OCc2cc(C(=O)N(C)C3CCOC3)no2)cc1 (configuration not stated) returned aSyn UTR act -129.6*.
Cc1ccc(Oc2cnc3ccccc3n2)cc1 was read as aSyn UTR act -127.4*.
For O=C(OCC(=O)c1c[nH]c2ccccc12)c1ccco1 the results were aSyn UTR act -102.2*.
Screening Nc1ccc2oc(-c3cccc4ccccc34)nc2c1 returned aSyn UTR act 70.8.
For COc1c(C)cccc1C(=O)Nc1ccc(N2CCOCC2)c(Cl)c1 the results were aSyn UTR act -173.2*.
For CCN(CC)C(=O)CCCOc1ccc(Cl)cc1Cl the results were aSyn UTR act -96.1*.
Screening COc1cc(SC)ccc1C(=O)Nc1nc2ccccc2[nH]1 returned aSyn UTR act 131.5.
O=C(Nc1ccccc1)OC1CC2CC1C1CCCC21 (configuration not stated) was read as aSyn UTR act -141.0*.
For Cc1ccc(-c2cc(-c3ccccc3)nc(Cl)n2)cc1 the results were aSyn UTR act -72.0*.
For CC(C)CCSc1nc2ccccc2[nH]1 the results were aSyn UTR act -106.6*.
Screening S=c1[nH]nc(-c2ccc(Cl)cc2Cl)n1-c1ccccc1 returned aSyn UTR act -198.9*.
CC(C)c1ccc(S(=O)(=O)c2cc3cc(Br)ccc3oc2=O)cc1 was read as aSyn UTR act -62.5*.
COc1ccccc1C(=O)Nc1ccccc1SC(=O)c1ccccc1OC was read as aSyn UTR act -112.3*.
Screening Oc1ccc(/C=N/Nc2nccnc2Cl)cc1 returned aSyn UTR act -123.9*.
`COC(=O)C[C@](O)(CCCC(C)(C)O)C(=O)O[C@@H]1C(OC)=C[C@]23CCCN2CCc2cc4c(cc2[C@H]13)OCO4` gave aSyn UTR act 126.9.
`CC1=CCC(C(=O)O)C(C(=O)Nc2ccc(-c3nc4ccc(C)cc4s3)cc2)C1` (configuration not stated) gave aSyn UTR act -131.2*.
Cc1ccn2c(CN3CCOCC3)c(-c3ccccc3)nc2c1 was read as aSyn UTR act -126.2*.
Screening Cc1ccc(-c2csc(NC(=O)CSC3=NCCS3)n2)cc1 returned aSyn UTR act -98.9*.
CN(C)c1ccc(/C=C2\CCCc3c2nc2ccccc2c3C(=O)O)cc1 was read as aSyn UTR act -120.6*.
O=C(COc1ncnc2ccccc12)c1ccc2c(c1)OCCO2 was read as aSyn UTR act -87.6*.
Cc1ccc(NC(=O)c2ccccn2)c(Br)c1 was read as aSyn UTR act -103.3*.
Screening O=C(Nc1ccccc1O)c1ccc(NS(=O)(=O)c2cccc3cccnc23)cc1 returned aSyn UTR act -604.6*.
Screening c1ccc2[nH]c(NCc3ccc4c(c3)OCO4)nc2c1 returned aSyn UTR act -179.5*.
Screening O=[N+]([O-])c1cccnc1Oc1ccc(C2SCCS2)cc1 returned aSyn UTR act -106.3*.
Screening O=C(NC(=S)Nc1ccc(N2CCOCC2)cc1)c1cccc(Cl)c1 returned aSyn UTR act -72.2*.
`Cc1ccc(OCC(=O)Nc2ccc(-c3nc4ncccc4o3)cc2)c(C)c1` gave aSyn UTR act -102.1*.
`CCCCC(=O)Nc1cccc(-c2cn3ccccc3n2)c1` gave aSyn UTR act -77.9*.
For Cc1nn(CCOc2ccccc2)c(=O)n1-c1c(F)cccc1F the results were aSyn UTR act -108.4*.
For O=C(Nc1ccccc1F)Nc1ccc([N+](=O)[O-])cc1Cl the results were aSyn UTR act -125.4*.
`C=CCNc1nc(-c2ccc(OC)cc2OC)cs1` gave aSyn UTR act -320.6*.
For CSc1ccc(C2Nc3ccccc3-c3cc(C)nn32)cc1 (configuration not stated) the results were aSyn UTR act -100.9*.
